From PubChem BioAssay
AMA1 RON2 block – AMA1-RON2 (P. falciparum) interaction inhibition; AlphaScreen AMA1-biotinylated RON2 peptide binding; 0.2% of 360,000 active; AID 720542; Potency, µM (series often up to 58.2 µM), for the others: top-dose activity change, negative = inhibition, actives largely listed as inhibitors;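 note: potency is the fitted concentration of half-maximal effect; 0% = vehicle wells and -100% = peptide control; nearly all actives have a fitted effect of over 45% in size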
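AMA1 (3D7) with his tag at 25 nM final met compounds first, then biotinylated RON2 peptide at 25 nM; detection used donor plus acceptor beads, 10 µg/mL apiece, read by AlphaScreen after 30 min at room temperature.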
SARS PLpro yeast – SARS-CoV PLP inhibition in yeast | S. cerevisiae expressing SARS-CoV PLpro, growth rescue | 0.19% of 330,000 active | Potency, µM (titrated, usually from 32.9 µM), for inactives: top-dose activity, positive = growth rescue, actives largely listed as activators | AID 485353; calls by dose curve; note: potency is the fitted concentration of half-maximal effect; 0% is about no effect; nearly all actives have a fitted effect of over 55% in size
AmpC inh detg – AmpC beta-lactamase inhibition with detergent present | P00811 | AmpC hydrolysis of nitrocefin, absorbance 480 nm, 0.01% Triton | Potency, µM (titrated, usually from 114 µM), for inactives: top-dose activity change, negative = inhibition, most hits filed as inhibitors | 0.041% of 370,000 active | AID 485294;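 note: potency is the fitted concentration of half-maximal effect; 0% = no-compound wells and -100% = no-enzyme wells; nearly all actives have a fitted effect of over 25% in size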
Target sequence (P00811 whole entry, looked up): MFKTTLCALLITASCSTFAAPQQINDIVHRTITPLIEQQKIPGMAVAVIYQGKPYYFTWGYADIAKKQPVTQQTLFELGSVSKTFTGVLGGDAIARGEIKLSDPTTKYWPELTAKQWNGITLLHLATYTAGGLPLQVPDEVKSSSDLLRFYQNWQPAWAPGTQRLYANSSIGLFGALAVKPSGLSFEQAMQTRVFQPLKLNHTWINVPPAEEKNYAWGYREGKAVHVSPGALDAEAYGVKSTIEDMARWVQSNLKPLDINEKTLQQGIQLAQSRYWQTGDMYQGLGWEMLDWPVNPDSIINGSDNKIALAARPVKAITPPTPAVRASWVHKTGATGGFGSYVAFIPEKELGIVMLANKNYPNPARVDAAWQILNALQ
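AmpC (5.3 nM in the dispensed reagent) in 20 mM phosphate pH 7.0 with 0.01% (detergent screen) or 0.0001% Triton X-100 was preincubated with compounds for 15 min at room temperature. Nitrocefin was then added from an 800 uM solution, and hydrolysis was followed at 480 nm.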
AmpC no deterg – AmpC beta-lactamase inhibition without detergent | Potency, µM (highest dose often 57.1 µM), for the others: at the top dose activity change, negative = inhibition, actives largely listed as inhibitors | 0.52% of 330,000 active | AmpC nitrocefin hydrolysis, absorbance 480 nm, 0.0001% Triton | AID 485341;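 note: potency is the fitted concentration of half-maximal effect; plate controls were no compound for no effect and no enzyme for full effect; nearly all actives have a fitted effect of over 20% in size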
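AmpC (5.3 nM in the dispensed reagent) in 20 mM phosphate pH 7.0 with 0.01% (detergent screen) or 0.0001% Triton X-100 was preincubated with compounds for 15 min at room temperature. Nitrocefin was then added from an 800 uM solution, and hydrolysis was followed at 480 nm.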
Shiga inhibitor – blocks Shiga toxin action in Vero cells; 9.2% of 290,000 active; Vero cells, Shiga toxin protein synthesis inhibition reporter; inhibition, % at 38.7 µM; in the data active = inhibition mostly above about 28%, no sharp cut-off; inactive = mostly below about 43%; note: 0% is about no effect
Cycloheximide cs – counter-screen hit for Shiga toxin inhibitors, cycloheximide; 12% of 300,000 active; AID 2314; max response, %; cell reporter, cycloheximide protein synthesis inhibition counterscreen; in the data active = max response mostly above about 13%, no sharp cut-off; inactive = mostly below about 14%; note: read at 38.3 µM for the half of the compounds with a filed dose; 0% is about no effect
Active calls of the source: *; ? = inconclusive; . = not tested or not shown; + = active, no number; [ ] = another dose, or the depositor's remark. This is one part of a sample in which hits are shown more often than they occur. Unless noted, calls come from the whole dose curve; as a rule, active = well fitted curve in the direction sought with a large enough effect; inconclusive = small, poorly fitted or top-dose-only effect, or another doubt; inactive = no such curve, though single readings can be large; an effect the other way counts as inactive or inconclusive.

SMILES | AMA1 RON2 block | SARS PLpro yeast | AmpC inh detg | AmpC no deterg | Shiga inhibitor | Cycloheximide cs
COc1ccc(NC(=S)N2CCC(c3ccccc3)C2)cc1 (centres undefined) | -6% | -5% | 4% | -18% | 84* | 40*
N#Cc1c(-c2cccnc2)c2c([nH]c1=O)-c1ccccc1OC2 | -8% | 0% | -14% | -43% | -14 | -3
O=C(/C(C=Nc1cccc(C(F)(F)F)c1)=C(/O)c1ccco1)C(F)(F)F | -1% | 0% | -2% | -22% | 126* | 93*
Cc1ccc(/C=C(\C#N)C(=O)Nc2ccccn2)o1 | -2% | -3% | 1% | 19% | 58 | 28*
C/C(=N\NC(=O)Nc1ccccc1)c1ccc2ccccc2c1 | 9% | -11% | ? | -33% | -13 | 2
CCn1cc(Cl)c(C(=O)Nc2ccccc2C(N)=O)n1 | 15% | -2% | -3% | 43% | 20 | 29*
Oc1ccc(Br)cc1-c1cc(-c2ccccc2F)[nH]n1 | 22% | 0% | 7% | -29% | 77* | 64*
COCCCNC(=S)N1CCN(c2ccc([N+](=O)[O-])cc2)CC1 | -11% | 12% | 2% | -9% | -7 | -5
CN(c1ccc(Cl)cc1)c1cc(=O)n(C)c2ccccc12 | 5% | -8% | ? | 34% | 32 | -4
Cc1ccc(Nc2nc(CSc3nnnn3-c3ccccc3)cs2)cc1 | -18% | . | -1% | . | 36 | 16
O=P1(O)C=C(c2ccccc2)OC(c2ccccc2)=C1 | 12% | 1% | -1% | -11% | 146* | 67*
COc1ccc2cc(CCNC(=O)c3cccc([N+](=O)[O-])c3)c(=O)[nH]c2c1 | -4% | -1% | -2% | 2% | 23 | 11
CN(C)CCN(C(=O)c1ccc(S(=O)(=O)N(C)C)cc1)c1nc2cc3c(cc2s1)OCCO3 | 33% | 1% | 4% | 1% | 41 | 22*
Cc1cnc(NC(=O)COc2ccccc2)s1 | 48% | 1% | -16% | -19% | 110* | 59*
O=C(NC12CC3CC(CC(C3)C1)C2)N1CCN(C(=O)C2CCCO2)CC1 (centres undefined) | 1% | 8% | -11% | -8% | -10 | 11*
O=C(Cc1ccccc1)NCC(=O)N1CCCCCC1 | -3% | 1% | 3% | -8% | 23 | 19*
COc1ccc(-c2csc(NC(=O)C3=COCCO3)n2)cc1OC | -14% | -1% | -6% | 29% | . | .
Cc1cc(C)c2nc(NC(=O)c3ccco3)sc2c1 | 0% | 0% | 0% | -12% | 51* | 31*
O=C(Nc1cccc(C(=O)N2CCCCC2)c1)c1ccccc1 | 9% | . | . | . | . | .
CC1CCN(C(=O)CCc2nnc(-c3ccccc3)o2)CC1 | ? | ? | 1% | -1% | 97* | 43*
O=C1NCCN/C1=C\C(=O)c1ccc(F)cc1 | -5% | -1% | -8% | -5% | 69* | 35*
COc1ccc2ncc(OC(C)=O)cc2c1 | -2% | -4% | -10% | -7% | 23 | 14*
O=C(C[n+]1cc(-c2ccc(F)cc2)n2c1CCC2)N1c2ccccc2Sc2ccccc21 | ? | -24% | ? | 45% | 54* | 44*
Cc1cc(-c2onc(C)c2C(=O)Oc2ccc(Cl)cc2)no1 | 24% | 0% | -2% | -14% | -3 | -4
CC1CCN(C(=O)CSc2nc3c(c(=O)n2C)SCC3)CC1 | -1% | -4% | 3% | -18% | 13 | 18*
SMILES | AMA1 RON2 block | SARS PLpro yeast | AmpC inh detg | AmpC no deterg | Shiga inhibitor | Cycloheximide cs
O=C(COc1ccc([N+](=O)[O-])cc1)Nn1cnnc1 | 1% | -1% | 8% | -12% | -11 | -3
CSc1ncc(Cl)c(C(=O)Nc2nnc(SC/C=C/c3ccccc3)s2)n1 | 51% | -5% | -10% | -13% | -1 | 0
CCC1C(=O)n2nc(-c3ccccc3)cc2N=C1C (centres undefined) | 7% | -29% | 2% | -18% | + | 40*
CCCCOc1ccc(C(=O)Nc2ccc3c(c2)OCO3)cc1 | -9% | 0% | -12% | 0% | 24 | 18*
COc1ccc(-c2oc(=O)c3cc(OC)c(OC)cc3c2C#C[C@]2(O)CC[C@H]3[C@@H]4CCc5cc(OC)ccc5[C@H]4CC[C@@]32C)cc1 | -1% | 2% | . | -24% | . | .
COc1ccccc1-c1ccc(NC2CCCCC2)nn1 | -2% | -21% | -7% | -15% | 72* | 31*
O=S(=O)(c1ccc(Cl)cc1)N1CCN(c2nc(-c3ccc(Cl)cc3)nc3ccccc23)CC1 | . | . | . | . | 39 | 12
CC1CC(C)CN(C(=O)c2ccc3c(c2NCCO)C(=O)c2ccccc2C3=O)C1 (centres undefined) | 22µM* | -10% | -8% | 129% | -6 | -4
O=C(Nc1nccs1)c1cccnc1Cl | 4% | 0% | -9% | -10% | 3 | -2
Cc1cc(N)n(-c2ccccc2)n1 | 5% | 4% | -4% | -8% | 21 | 13
Cc1ccc(C(=O)NCC(=O)OCC(=O)c2cc(C)n(Cc3ccco3)c2C)cc1 | -3% | -1% | 1% | -1% | -7 | 9
CCSc1nsc(NC(=O)Nc2ccc(F)cc2F)n1 | 10% | -3% | -5% | -41% | 87* | 59*
Cc1ccc(NC(=O)c2ccc3nc(Cc4ccccc4)oc3c2)cc1F | . | . | 1% | . | . | .
Cc1ccc(C(=O)Nc2ccn(Cc3ccc(F)cc3)n2)o1 | -2% | 11% | -7% | -8% | 56* | 25*
Cc1nonc1OCCNc1ccc([N+](=O)[O-])cc1[N+](=O)[O-] | -17% | 10% | -14% | -24% | -5 | -2
Cc1cc(=O)[nH]c(N/N=C/c2ccc(F)cc2)n1 | 78% | -2% | 0% | -4% | 9 | 13*
COc1cccc(C(=O)Nc2nnc(-c3ccccc3)s2)c1OC | 15% | -8% | -23% | 16% | 41* | 43*
CC1=C(C(=O)Nc2ccccc2)C(c2ccc(C)cc2)N=C(Nc2nc3ccccc3o2)N1 (centres undefined) | 21% | -7% | -6% | -22% | -12 | -3
Cc1nc2cc3ccccc3cc2s1 | -5% | . | . | . | . | .
CCOC(=O)c1ccc(N/C=C2\CCCCC2=O)cc1 | 1% | -2% | ? | -20% | 48* | 25*
O=C(c1ccco1)N1CCc2ccccc21 | 1% | -2% | 1% | -10% | 66* | 35*
Cc1ccc(-c2csc(-c3c[nH]c4ccccc34)n2)c(C)c1 | -20% | -9% | -10% | -32% | 78* | 36*
O=S(=O)(Nc1ccc(Cl)cn1)c1ccc2c(c1)OCCO2 | 2% | -1% | 0% | -13% | . | .
Nc1nc(-c2ccc3c(c2)CCO3)cs1 | -6% | 0% | 4% | -31% | 98* | 38*
